Gal4-VP16 FLuc = VP16 counterscreen qHTS for inhibitors of ROR gamma transcriptional activity; 310,000 tested, 3.5% active; Potency, µM (highest dose often 53.6 µM), for the others: at the highest dose activity, negative = inhibition, actives largely listed as inhibitors; Drosophila S2 Gal4-VP16 UAS-luciferase, luminescence, 20 h;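 also: Gal4-VP16 expression switched on by copper sulfate through the metallothionein promoter; potency is read from the fitted curve at half-maximal effect; nearly all actives have a fitted effect of over 50% in size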
IL-1B inflam inh = qHTS for Inhibitors of Inflammasome Signaling: IL-1-beta AlphaLISA Primary Screen; THP-1 LPS/ATP IL-1B secretion, AlphaLISA, 16 h; stronger effect = lower value; activity change, % at 57.5 µM; 360,000 tested, 4.7% active; AID 743279, 2014; in the data active = activity change below about -50%; inconclusive = mostly about -30% to -49%
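THP-1 cells pretreated 1 hr with compounds (up to 57.5 uM final), then stimulated with LPS (250 ng/mL final) plus ATP (1.25 mM final); secreted IL-1B measured by AlphaLISA after 16 hr, decreased signal indicating inhibition.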
TDP1 cell noCPT = qHTS for Inhibitors of human tyrosyl-DNA phosphodiesterase 1 (TDP1): qHTS in cells in absence of CPT; DT40 Tdp1-/- hTDP1 cells, no CPT, ATP luminescence, 48 h; Potency, µM (highest dose often 46.2 µM), for inactives: at the top dose activity change, negative = growth inhibition, most hits filed as inhibitors; 420,000 tested, 15% active; AID 686978, 2013; also: potency is read from the fitted curve at half-maximal effect; nearly all actives have a fitted effect of over 55% in size
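Luminescent ATP content (CellTiter-Glo) served as the growth readout. Knockout chicken DT40 cells expressing human TDP1 were exposed to compounds without camptothecin for a minimum 48 hr at 37 °C.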
TDP1 cell CPT = qHTS for Inhibitors of human tyrosyl-DNA phosphodiesterase 1 (TDP1): qHTS in cells in presence of CPT | Potency, µM (highest dose often 46.2 µM), for the others: at the highest dose activity change, negative = growth inhibition, actives largely listed as inhibitors | 420,000 tested, 12% active | AID 686979, 2013 | chicken DT40 Tdp1-/-;hTDP1 cells + 20 nM CPT, ATP luminescence, 48 h; also: potency is read from the fitted curve at half-maximal effect; nearly all actives have a fitted effect of over 55% in size
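Chicken DT40 Tdp1-/- cells stably complemented with human TDP1 were seeded at 400 cells/well in medium containing 20 nM camptothecin, exposed to pin-transferred compounds, and grown at 37 °C for at least 48 hr. Viability was read as ATP luminescence.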
RORgamma inh = qHTS for inhibitors of ROR gamma transcriptional activity; Nuclear receptor ROR-gamma (Mus musculus), P51450; Drosophila S2 Gal4-RORgamma UAS-luciferase reporter, 20 h; Potency, µM (top dose mostly 53.6 µM), inactives show at the highest dose activity change, negative = inhibition, actives largely listed as inhibitors; 310,000 tested, 5.4% active; also: potency is read from the fitted curve at half-maximal effect; nearly all actives have a fitted effect of over 60% in size
Target sequence (P51450 whole entry, looked up, the tested form may be a part): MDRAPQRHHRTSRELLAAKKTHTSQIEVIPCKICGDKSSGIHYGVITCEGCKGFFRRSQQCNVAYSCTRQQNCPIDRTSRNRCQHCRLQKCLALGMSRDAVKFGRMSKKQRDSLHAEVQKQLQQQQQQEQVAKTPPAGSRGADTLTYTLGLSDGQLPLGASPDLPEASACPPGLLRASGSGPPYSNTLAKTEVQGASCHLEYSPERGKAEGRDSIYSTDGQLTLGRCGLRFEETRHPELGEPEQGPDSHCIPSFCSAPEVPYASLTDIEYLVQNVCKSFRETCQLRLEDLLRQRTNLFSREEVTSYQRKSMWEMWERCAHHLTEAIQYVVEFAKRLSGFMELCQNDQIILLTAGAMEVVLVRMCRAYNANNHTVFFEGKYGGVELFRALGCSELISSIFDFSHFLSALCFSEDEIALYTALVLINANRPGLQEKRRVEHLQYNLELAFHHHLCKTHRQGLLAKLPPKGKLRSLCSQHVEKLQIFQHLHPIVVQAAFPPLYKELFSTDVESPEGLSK
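Drosophila Schneider cells stably carrying a metallothionein-driven Gal4 DBD–ROR gamma fusion and a UAS-Photinus luciferase reporter were exposed to compound for 1 hr, then induced with copper sulfate (700 uM final) for 20 hr at ambient temperature before luminescence reading.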
ELG1 repair inh = qHTS screen for small molecules that inhibit ELG1-dependent DNA repair in human embryonic kidney (HEK293T) cells expressing luciferase-tagged ELG1; HEK293T ELG1-luciferase reporter, luminescence, 16 h; DNA damage induced by 5-fluorouridine; Potency, µM (doses to about 46.1 µM), inactives show at the highest dose activity change, negative = inhibition, usual class: inhibitors; 330,000 tested, 2.3% active; AID 504467, 2011; also: potency is read from the fitted curve at half-maximal effect; nearly all actives have a fitted effect of over 55% in size
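In this reporter screen, reduction of luminescence relative to DMSO vehicle indicated activity. Compounds and 5-fluorouridine were added together to 2,000 cells per well, incubated for 16 hr at 37 °C, then developed with ONE-Glo.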
The depositor's hits bear a star; ? = inconclusive; / = not tested or not shown; [ ] = dose if it differs, or a comment. Shown are actives, neighbours in structure and some others; about 21% of the full set was active somewhere. Unless noted, calls follow the shape of the dose curve; as a rule, active = well fitted curve in the direction sought with a large enough effect; inconclusive = small, poorly fitted or top-dose-only effect, or another doubt; inactive = no such curve, though single readings can be large; an effect the other way counts as inactive or inconclusive. % is scaled to controls: 0 for no effect and ±100 for the full control effect.

SMILES	Gal4-VP16 FLuc	IL-1B inflam inh	TDP1 cell noCPT	TDP1 cell CPT	RORgamma inh	ELG1 repair inh
CCOC(=O)c1cc(-c2ccccc2)n(CC(=O)NC2CCC(C)CC2)c1C (stereo not drawn)	/	/	12µM*	15µM*	/	/
Cc1ccc2c(c1)CCCN2C(=O)c1cccs1	-15%	17	-2%	-7%	-6%	2%
COC(=O)N1CCCCC1c1cc(C(=O)NCc2cccnc2)no1 (stereo not drawn)	/	21	-1%	-4%	/	/
S=c1[nH]nc(-c2ccc(Cl)cc2Cl)n1-c1ccc2c(c1)OCCO2	-10%	21	-2%	-12%	3.5µM*	6%
COc1ccc(-c2noc(-c3ccc(NC4CCCC4)c([N+](=O)[O-])c3)n2)cc1	/	/	-14%	-1%	/	/
CCC(=O)N1CCc2cc(Br)cc(S(=O)(=O)N(C)c3ccc(OC)cc3OC)c21	-25%	6	18µM*	18µM*	?	?
Cn1c(=O)[nH]c(N)c(Br)c1=O	/	0	?	-30%	/	/
Cc1cc(CNC(=O)[C@H](C)[C@@H]2C[C@@]2(C)[C@@H](NC(=O)OCc2ccccc2)c2ccccc2)nn1C	?	-10	?	23µM*	?	3%
CC(=O)c1ccc(N2CCN(C(=O)CCCCn3c(=O)[nH]c4ccccc4c3=O)CC2)cc1	/	/	16µM*	13µM*	/	/
COc1ccccc1CNC(=O)Nc1nnc([C@H]2C[C@H](O)[C@@H](CO)O2)s1	/	3	-8%	-5%	/	/
COc1ccc(OC)c(CCNC(=O)CCn2nc(C)c3c(C)n(-c4ccccc4)nc3c2=O)c1	1%	-14	-5%	-1%	21%	-21%
CCn1cc(/C=C/C(=O)c2ccc(O)cc2)c(C)n1	4µM*	-81*	0%	1%	2.2µM*	?
CCC(C)NC(=O)c1ccc(CNS(=O)(=O)c2ccc3c(c2)C(C)(C)C(=O)N3C)cc1 (stereo not drawn)	-11%	-11	-11%	-8%	-3%	17%
O=C(Cc1ccccc1)NC(Nc1cccc2ccccc12)C(Cl)(Cl)Cl (stereo not drawn)	?	30	26µM*	?	-32%	-4%
COC1=CC(C)C2CC3OC(=O)CC4C(C)=C(OC)C(=O)C([C@]2(C)C1=O)[C@]34C (stereo partly drawn)	-8%	/	-3%	18%	21%	/
O=C(O)c1cc(N=Nc2ccc([N+](=O)[O-])cc2)ccc1O	-11%	/	/	/	-1%	/
CCc1ccc(-n2cc(-c3ccc(F)cc3)[n+]3c2SCCC3)cc1	?	-91*	1.8µM*	4.6µM*	-33%	4.6µM*
O=S(=O)(Nc1nc2ccccc2nc1NCC1CCCO1)c1cccc(Cl)c1 (stereo not drawn)	6%	33	16µM*	?	?	?
COC(=O)CN(c1cc(Cl)ccc1OC)S(=O)(=O)c1ccc(OC)c(OC)c1	-6%	13	-24%	?	8%	-2%
CCn1c(=O)c2sccc2n2c(CCC(=O)Nc3ccc(C(C)C)cc3)nnc12	/	/	23µM*	?	/	/
CC(C)C(C)NC(=O)CSc1nc2scc(-c3ccco3)c2c(=O)n1-c1ccccc1 (stereo not drawn)	14µM*	-21	?	?	?	0%
CCOc1ccc(NC(=O)c2cn3c4c(ccc(Cl)c4c2=O)OC(C)C3)cc1 (stereo not drawn)	/	/	-1%	-3%	/	/
O=c1c(CCc2ccccc2)nc2cnc(N3CCOCC3)nc2n1Cc1cccs1	-3%	/	-11%	-29%	-3%	/
Cc1ccccc1OCC(=O)Nc1ccc(NC(=O)c2ccco2)cc1	13%	-14	?	?	-10%	2%
CCc1ccc(N/C(SC)=C(/C#N)C(N)=O)cc1	-2%	-17	?	?	33%	3%
SMILES	Gal4-VP16 FLuc	IL-1B inflam inh	TDP1 cell noCPT	TDP1 cell CPT	RORgamma inh	ELG1 repair inh
C[C@H](CO)NC(=O)[C@@H]1C[C@H]1[C@@H](NP(=O)(c1ccccc1)c1ccccc1)c1ccccc1	-14%	-20	?	-26%	-17%	12%
CCOC(=O)c1c(CN(C)C)oc2cc(CN(C)C)c(O)c(CSc3ccccc3)c12	1%	-50*	-24%	-21%	1%[10 µM]	-19%
Cc1ccc(-n2ncc3c(=O)n(CC(=O)N4CCN(c5ccccc5)CC4)cnc32)cc1C	-17%	-13	?	-28%	-27%	13%
O=C(CNC(=S)N(Cc1ccccc1)Cc1ccccc1F)NCc1ccc(Cl)cc1	-15%	-83*	?	?	2µM*	23µM*
Cc1cc(Nc2cnc3ccccc3n2)n(-c2ccccc2)n1	-7%	-21	?	?	-4%	-10%
O=C(NNC(=O)c1nc(Cl)ccc1Cl)c1ccc(F)cc1	?	-7	-28%	-26%	11µM*	17%
CCCCC[C@H](O)/C=C/[C@@H]1[C@H](C/C=C\CCCC(=O)O)[C@@H](O)C[C@H]1O	7%	/	/	/	-15%	/
COc1cc(/C=C2\CCc3ccccc3C2=O)cc(OC)c1OC	?	-101*	16µM*	18µM*	21%	?
Cc1onc(-c2ccccc2Cl)c1C(=O)N1CCN(c2ccc(F)cc2)CC1	8%	4	?	?	8%	-17%
Cc1cc(C)nc(SCC(=O)NC2=NN=C(c3ccc(Br)cc3)CS2)n1	-96%	-83*	13µM*	13µM*	?	?
COc1cc2c(C)nc(C)c(C#N)c2cc1OC	0%	-4	?	0%	-36%	-9%
CCOC(=O)N1CCN(C(=O)CSc2nnc(-c3ccccc3OC)o2)CC1	10%	-1	-26%	2%	12%	0%
Cc1cc(C)c(C)c(S(=O)(=O)N2CCN(C(=O)C3CCC3)CC2)c1C	/	-2	?	-27%	/	-1%
CN1CCN(c2ccc([N+](=O)[O-])cc2C(=O)c2ccc(Br)cc2)CC1	3%	-3	5.2µM*	2.3µM*	2%	-29%
O=C(CC[C@H]1O[C@@H](n2ccc(=O)[nH]c2=O)[C@H](O)[C@@H]1O)NCC(c1ccccc1)c1ccccc1	/	0	-16%	-3%	/	/
C=C(C)CSc1cc(C)nc2c(-c3ccccc3)c(C)nn12	?	-6	?	?	11µM*	?
COc1ccc(CN2CCN(Cc3c[nH]c4ccccc34)CC2CCO)c(F)c1 (stereo not drawn)	-3%	?	8.2µM*	4.6µM*	4%	?
O=C(CSc1nnc(CNC(=O)c2cccc(F)c2)n1-c1ccccc1)Nc1ccccc1F	/	/	-26%	-24%	/	/
CC(=O)Nc1ccc(S(=O)(=O)Nc2ccc3[nH]c(=O)[nH]c3c2)cc1	-20%	-2	-3%	4%	-9%	7%

From PubChem BioAssay
